Screening results: PubChem, ICCB-Longwood Screening Facility, Harvard Medical School
Hits are enriched below; roughly 1.4% of the tested compounds scored in any of these assays.
MenB inh – M. tuberculosis MenB inhibitors, primary screen, biochemical, absorbance. inhibition, % (concentration not given with the values). AID 540299, 2011. MenB enzyme assay, absorbance read-out. 0.43% of 100,000 active; in the data active means inhibition above about 21%, passing the limit was not always enough
AID504770 – growth inhibition of E. coli YBA685, primary screen, V. cholerae RctB inhibitors; z-score (test concentration not listed); 0.27% of 130,000 active; E. coli YBA685 rctB-dependent plasmid, OD600 growth, 3 h; stronger effect = lower value; AID 504770, 2011; in the data active means z-score below about -2, passing the limit was not always enough
Polio RdRp inh – poliovirus RdRp elongation inhibitors, primary screen, biochemical, fluorescence polarization, total intensity; % elongation, % (compound at 16.7 µg/mL); Genome polyprotein (Poliovirus type 1 (strain Mahoney)), P03300; AID 588519, 2011; poliovirus polymerase elongation; stronger effect = lower value; 0.66% of 150,000 active; in the data active means % elongation below about 90%
Mtb MbtI inh – MbtI salicylate synthase inhibitors, primary screen, biochemical, fluorescence intensity | AID 493033, 2011 | inhibition, % (test concentration not listed) | 0.89% of 100,000 active | purified MbtI enzyme, fluorescence intensity read-out; in the data active means inhibition mostly above about 56%, no sharp cut-off; inactive means mostly below about 77%
Target sequence (P9WFX0 whole entry, looked up): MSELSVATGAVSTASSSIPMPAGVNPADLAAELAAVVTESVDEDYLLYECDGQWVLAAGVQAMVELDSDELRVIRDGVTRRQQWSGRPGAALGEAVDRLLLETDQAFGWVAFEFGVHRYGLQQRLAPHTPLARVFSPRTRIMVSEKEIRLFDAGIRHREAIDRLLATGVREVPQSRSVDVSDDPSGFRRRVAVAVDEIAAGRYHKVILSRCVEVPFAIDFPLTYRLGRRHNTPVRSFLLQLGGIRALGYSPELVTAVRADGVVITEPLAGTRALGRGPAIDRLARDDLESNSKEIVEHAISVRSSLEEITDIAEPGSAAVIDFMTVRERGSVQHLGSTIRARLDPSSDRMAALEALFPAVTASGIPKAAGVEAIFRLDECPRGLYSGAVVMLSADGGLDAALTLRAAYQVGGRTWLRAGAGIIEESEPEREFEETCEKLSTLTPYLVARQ
Numbers stand for hits; n = inactive; x = no result shown.

SMILES	MenB inh	AID504770	Polio RdRp inh	Mtb MbtI inh
COc1ccc(C)cc1CN(C)c1ncnc2ccccc12	n	n	n	n
CC(=O)Nc1ccc(N=NN2CCCCC2)cc1	n	-2.5	n	n
NC(=S)NNc1ccc(Cl)c(Cl)c1	n	n	n	95.4
COc1ccc(-c2csc(=Nc3cc(C(=O)O)ccc3C)o2)cc1	n	n	86	x
Cc1ccc(C(=O)C(C)OC(=O)C2=COCCO2)cc1C (stereo not drawn)	n	n	90	n
CCN(CCO)C1CC(=O)N(c2ccccc2C)C1=O (stereo not drawn)	n	n	n	100
Cc1ccc2nc(C(C)O)[nH]c2c1 (stereo not drawn)	n	n	n	n
CCC(C)c1ccccc1NC(=O)c1ccc(=O)n(C)n1 (stereo not drawn)	n	n	n	n
O=C(O)C1C2C=CC(C2)C1C(=O)N1CCN(Cc2ccccc2)CC1 (stereo not drawn)	n	n	80	n
CCOc1ccccc1C(=S)N1CCOCC1	n	n	n	73.8
CCN1CSC(=S)N(Cc2ccc(OC)cc2)C1	n	n	n	n
CCOC(=O)N1CCN(CC2CCCCC2)CC1	n	n	n	n
NC(=O)c1noc(C(=O)c2ccccc2)c1N	x	n	x	x
Cn1c(O)c(/C=N/c2sc3c(c2C#N)CCCC3)c2ccccc21	x	n	n	n
CCOC(=O)c1sc(=N)n(CC(=O)c2ccc(F)cc2)c1C	n	n	1.0	n
O=C1c2ccccc2C(=O)c2c1oc1c3c(ccc21)OCN(C1CCCC1)C3	n	n	83.0	n
NC(=O)CN1C(=O)C(O)(CC(=O)/C=C\c2ccccc2)c2ccccc21 (stereo not drawn)	43	n	n	n
CC(=O)Nc1cccc(N2C(=O)C=CC2=O)c1	n	n	n	96
Cc1cccc(N2CCN(C(=O)CN3C(=O)c4ccccc4C3=O)CC2)c1C	n	n	n	x
c1ccc(-c2noc(-c3ccccc3)n2)cc1	x	n	x	n
CN1C(=O)Cc2cc(S(=O)(=O)CCC(=O)Nc3ccccc3)ccc21	x	x	-22.0	x
CO[C@@H]1[C@@H](OC(N)=O)[C@@H](O)[C@H](Oc2ccc3c(O)c(NC(=O)c4ccc(O)c(CC=C(C)C)c4)c(=O)oc3c2C)OC1(C)C	n	n	n	n
CCN1CCN(C(C)C(=O)N(C(C)C)C(C)C)CC1 (stereo not drawn)	n	n	n	n
COc1nc(N)nc(C2CC2)n1	x	n	x	x
O=c1n(CN2CCOCC2)c2ccccc2n1CN1CCOCC1	n	n	n	x
SMILES	MenB inh	AID504770	Polio RdRp inh	Mtb MbtI inh
COC(=O)c1ccc(CNC(=O)c2cc3c(s2)CCCC3)cc1	x	n	n	n
CC(c1ccc(-n2cncn2)cc1)N(C)c1ncnc2sc3c(c12)CCCC3 (stereo not drawn)	n	n	n	n
O=c1[nH]c(CN2CCOCC2)nc2ccccc12	n	n	70	n
COC(=O)C(N)C12CC3CC(CC(C3)C1)C2 (stereo not drawn)	n	n	n	n
CN1NC(=O)CC1C(=O)Nc1sc2c(c1C#N)CCCC2 (stereo not drawn)	n	n	n	n
CCOC(=O)CC(=O)c1ccccc1	34	n	n	n
Cc1n[nH]c(=O)nc1NCC1CCCO1 (stereo not drawn)	x	n	x	x
CC1CN(C(=O)c2cccc(Cl)c2)CCN1C(=O)c1cccc(Cl)c1 (stereo not drawn)	x	n	x	x
CCN(CC)C(=O)c1ccc(NS(=O)(=O)CC)cc1	n	n	n	n
COc1ccc(NC(=O)C(c2ccc(C)cc2)N(Cc2ccco2)C(=O)c2cnccn2)cc1 (stereo not drawn)	n	n	n	n
CC1CCN(c2nnc(NC(=O)c3cc(-c4ccc(Br)cc4)on3)s2)CC1	n	n	n	n
CC12COC3(C(=O)Nc4ccccc4)CC1CCC32C (stereo not drawn)	58	n	n	n
Cc1c(C(=O)O)cccc1C(=O)c1ccccc1	n	n	n	x
COC(=O)c1c(N2C(=O)CCC2=O)sc2c1CCCC2	n	-3.2	n	n
CN(Cc1nc2ccccc2c(=O)[nH]1)C(=O)COc1ccc2c(c1)CCC2	n	n	55	n
Nc1nc2ccccc2n1Cc1ccc(Cl)c(Cl)c1	n	-4.2	n	x
CSc1nsc(SC)c1NC(=O)OCC1CCCO1 (stereo not drawn)	n	n	88	x
COCCCNC(=O)c1cn(CC(C)C)c(=O)c2c1c1ccccc1n2C	x	x	n	x
CCC(=O)Nc1ccc2nc(C3CC3)n(Cc3ccc(Cl)cc3)c(=O)c2c1	30.6	n	n	n
COc1cccc2c(C)cc(=O)[nH]c12	x	n	n	n
COc1cccc(C2CC(=O)NC(SC)=C2C#N)c1 (stereo not drawn)	n	n	n	n
CCN(CC)Cn1c(=S)oc2ccc(Cl)cc21	n	n	n	64.4
COc1ccc(-c2nnc3sc(C(C)N4C(=O)c5ccccc5C4=O)nn23)cc1 (stereo not drawn)	n	n	n	n
CCOC(=O)Cn1c(=O)n(Cc2ccc(F)cc2)c(=O)c2cccnc21	x	n	x	x
CC(NS(=O)(=O)c1cccc2nsnc12)C(=O)OCc1csc(-c2ccccc2)n1 (stereo not drawn)	n	n	n	n
SMILES	MenB inh	AID504770	Polio RdRp inh	Mtb MbtI inh
C=C(C)Cc1c(COC)nc(SC)[nH]c1=O	x	n	x	x
S=c1[nH]nc(-c2ccncc2)o1	x	n	x	97
O=c1cc(-c2ccccc2)sc(=O)[nH]1	n	n	n	x
Cc1cc(C)nc(SCC(=O)OCN2C(=O)c3ccccc3C2=O)n1	n	n	n	n
Cn1cnc2c1c(=S)[nH]c(=O)n2Cc1ccccc1	n	n	82	x
CCCCCn1nc(C)c(/C=N\NC(=O)c2cccs2)c1C	n	n	n	n
CC(CCc1ccccc1)NC(=O)Cn1nc(Cc2ccncc2)c2ccccc2c1=O (stereo not drawn)	x	n	x	x
O=C(O)c1cc2ccccc2nc1Cl	n	n	76	n
CC(C)OC(=O)Cn1c(C2CC2)nc2ccccc2c1=O	30.7	n	n	n
c1ccc(CN2CCCC(c3ccccc3)C2)cc1 (stereo not drawn)	x	n	x	n
CN1C(=O)/C(=c2/[nH][nH]c(=O)/c2=C\C=C\c2ccccc2)C(=O)c2ccccc21	n	n	84	x
CC1CN(Cn2nc(C(=O)O)c3ccccc32)CC(C)O1 (stereo not drawn)	n	n	n	n
O=C(O)CCCCCN1C(=O)C2C3C=CC(C3)C2C1=O (stereo not drawn)	n	n	n	n
CC(=O)Oc1ccccc1-n1c(C)nc(=O)c(-c2ccccc2)c1C	x	-4.5	n	n
CCc1ccc2c(c1)C1CC(C)(NC(=S)N1)O2 (stereo not drawn)	n	n	n	n
N#CC1=C2SCN(C3CCCCC3)CN2C(=O)CC1c1c(F)cccc1Cl (stereo not drawn)	x	x	69.0	x
CC1=CC(C)(C)N=C(Nc2nc(C)c3cc(C)cc(C)c3n2)N1	n	n	76.0	x
CC(C)(C)/C(O)=C/c1nc2ccccc2oc1=O	64	n	n	n
COc1ccccc1N1CCN(C(=O)c2ccc[nH]c2=S)CC1	n	n	n	81.1
COc1cc2c(cc1OC)CN(c1ccc3ccccc3n1)CC2	n	n	89	n
